BAZ2B block – blocks human BAZ2B. Q9UIF8. AlphaScreen BAZ2B-H3K14Ac peptide displacement. Potency, µM (series often up to 114 µM), usual class: inhibitors. actives 4.4% (n = 360,000). AID 504333; further: nearly all actives have a fitted effect of over 60% in size
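Multi-concentration screen (max 110 uM) measuring displacement of acetylated histone H3 peptide from BAZ2B by AlphaScreen, using 50 nM protein, 50 nM peptide and 10 ug/mL streptavidin donor plus Ni-chelate acceptor beads.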
Sfp PPTase inh – inhibitors of Bacillus subtilis Sfp phosphopantetheinyl transferase; Q9F4F7; Biochemical Sfp PPTase activity, qHTS; Potency, µM, actives largely listed as inhibitors; actives 3.5% (n = 310,000); AID 1490;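 further: the enzyme is Sfp with the accession as filed and its product quenches rhodamine fluorescence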
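Step 1, compound plus 15 nM Sfp-PPTase, 15 min, room temperature. Step 2, add rhodamine-CoA (5 uM) and BHQ-2-YbbR (12.5 uM). Step 3, read 525/598 nm fluorescence at 0 and 30 min.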
HP1b binding inh – HP1-beta chromodomain-methylated histone interaction inhibition; P83916; AlphaScreen HP1-beta / biotin-H3K9me3 peptide binding; Potency, µM (series often up to 114 µM), usual class: inhibitors; actives 0.56% (n = 390,000); AID 540317; further: nearly all actives have a fitted effect of over 70% in size
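HP1-beta protein (50 nM final) preincubated 30 min at room temperature with biotinylated H3(1-18)K9me3 peptide (50 nM) in PBS pH 7.4, 0.01% Tween-20, then compound added for 30 min. AlphaScreen streptavidin donor/nickel chelate acceptor beads (10 ug/mL final), 30 min dark, luminescence read.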
JMJD2A Tudor inh – inhibitors of human JMJD2A Tudor domain; Potency, µM (highest dose often 114 µM), hits mostly inhibitors; O75164; AlphaScreen JMJD2A-Tudor / H3K4me3 peptide binding; actives 4.4% (n = 390,000); AID 504339; further: nearly all actives have a fitted effect of over 50% in size
Target sequence (O75164 whole entry, looked up, the tested form may be a part): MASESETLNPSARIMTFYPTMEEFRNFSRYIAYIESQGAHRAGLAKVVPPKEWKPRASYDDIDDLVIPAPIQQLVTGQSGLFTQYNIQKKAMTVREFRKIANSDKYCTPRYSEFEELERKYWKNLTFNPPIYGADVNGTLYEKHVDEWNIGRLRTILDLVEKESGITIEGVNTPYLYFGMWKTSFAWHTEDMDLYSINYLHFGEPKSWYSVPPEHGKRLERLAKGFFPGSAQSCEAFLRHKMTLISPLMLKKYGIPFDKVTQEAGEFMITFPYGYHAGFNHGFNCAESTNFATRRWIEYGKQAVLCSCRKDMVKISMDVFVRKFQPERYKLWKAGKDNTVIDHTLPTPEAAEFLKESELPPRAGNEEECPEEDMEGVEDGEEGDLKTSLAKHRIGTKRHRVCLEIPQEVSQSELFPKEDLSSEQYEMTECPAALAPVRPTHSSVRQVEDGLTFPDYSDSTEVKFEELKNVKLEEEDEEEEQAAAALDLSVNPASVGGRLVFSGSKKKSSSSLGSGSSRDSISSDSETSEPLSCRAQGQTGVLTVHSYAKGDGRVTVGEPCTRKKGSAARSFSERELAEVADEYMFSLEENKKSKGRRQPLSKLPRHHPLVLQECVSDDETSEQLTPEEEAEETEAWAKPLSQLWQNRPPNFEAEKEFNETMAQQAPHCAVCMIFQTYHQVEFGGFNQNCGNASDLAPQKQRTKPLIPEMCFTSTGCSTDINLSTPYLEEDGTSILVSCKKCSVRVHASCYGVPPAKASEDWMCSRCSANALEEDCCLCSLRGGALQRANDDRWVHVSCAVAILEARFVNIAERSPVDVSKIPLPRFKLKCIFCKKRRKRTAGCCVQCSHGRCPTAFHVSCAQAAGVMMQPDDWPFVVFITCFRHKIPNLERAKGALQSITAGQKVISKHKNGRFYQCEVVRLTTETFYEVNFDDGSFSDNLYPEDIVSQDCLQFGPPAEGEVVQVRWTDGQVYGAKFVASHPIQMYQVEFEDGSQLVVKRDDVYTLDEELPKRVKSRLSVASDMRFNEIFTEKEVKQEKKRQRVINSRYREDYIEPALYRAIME
G9a inh – inhibitors of human histone lysine methyltransferase G9a; Q96KQ7; G9a H3K9 monomethylation, AlphaScreen, 2 h; Potency, µM (top dose mostly 102 µM), hits mostly inhibitors; actives 8.8% (n = 350,000); AID 504332; further: nearly all actives have a fitted effect of over 75% in size
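Quantitative HTS format: methyltransferase activity on a biotin-tagged H3K9 peptide is measured by AlphaScreen, using a rabbit anti-monomethyl-H3K9 antibody with streptavidin donor and anti-IgG acceptor beads. Final levels are 20 nM enzyme, 500 nM peptide, 20 uM SAM; 2 h RT.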
A number is an active result; - = inactive; ? = inconclusive; . = not tested or not shown; [ ] = remark or other dose. Shown are actives, neighbours in structure and some others; about 12% of the full set was active somewhere. The call rests on the fitted dose curve; in most records, active means well fitted curve in the direction sought with a large enough effect; inconclusive means small, poorly fitted or top-dose-only effect, or another doubt; inactive means no such curve, though single readings can be large; an effect the other way counts as inactive or inconclusive.

SMILES	BAZ2B block	Sfp PPTase inh	HP1b binding inh	JMJD2A Tudor inh	G9a inh
COc1cccc(C(=O)NNC(=O)C(=O)N2CCCCC2)c1	-	-	-	-	50µM
C[C@@H]1NC(=O)N[C@@H]1CCCCCC(=O)O	.	.	?	1µM	.
Cc1ccccc1C(=O)NNC(=S)NC(=O)c1cccs1	-	-	-	-	?
Cc1ccccc1C(=O)c1cccn1CC(=O)NCC1CCCO1 (stereo unspecified)	-	-	-	-	45µM
COc1cc(/C=C2/CCc3ccccc3C2=O)cc(OC)c1OC	-	-	-	-	-
O=S1(=O)N=C(Oc2ccccc2F)c2ccccc21	.	.	.	79.4µM	.
O=C(Nc1ccc(N2CCOCC2)cc1)C1CCN(C(=O)OCc2ccccc2)CC1	-	-	-	-	40µM
O=C1c2c([N+](=O)[O-])cc([N+](=O)[O-])cc2S(=O)N1Cc1ccccc1 (stereo unspecified)	44.7µM	50.1µM	?	89.1µM	0.891µM
CNC(=S)NNC(=O)c1sccc1OCc1ccc(Cl)cc1Cl	-	-	-	-	-
CC(=O)Nc1ccc(C2=CC(=O)C[C@H](c3ccc(Cl)cc3)C2)cc1	-	.	-	?	-[2.33 µM]
CCN1C(=O)C(CC(=O)Nc2ccc(OC)cc2)N(CCN2CCOCC2)C1=S (stereo unspecified)	-	-	-	-	-
Cc1ccc(NC(=O)CN2C(=O)CSc3ccc(S(=O)(=O)N(C)C)cc32)cc1C	-	.	-	-	-
COc1cccc(-c2nc(SCC(=O)Nc3ccc4c(c3)OCCO4)c(-c3ccc(C)cc3)[nH]2)c1	?	.	-	?	?
CCN1CCN(Cc2nc3ccc([N+](=O)[O-])cc3c(=O)n2-c2ccc(OC)cc2OC)CC1	-	-	-	-	-
COCCn1c(=O)c(-c2cccc(C#N)c2)nc2cnc(N3CCOCC3)nc21	.	-	.	.	-[0.501 µM]
Cc1ccc(-c2nc(N)sc2C)cc1	?	-	-	-	50.1µM
O=[N+]([O-])c1cc(Cl)cc(/C=N\Nc2ccccn2)c1O	4.47µM	-	10µM	10µM	?
O=C(CCCn1c(=O)c2cccn2c2cccnc21)Nc1ccccc1Br	-	.	-	-	-
CCCn1c(Cc2ccccc2)n[nH]c1=S	-	-	-	7.1µM	?
O=C(N/N=C/c1ccccc1)c1ccc(N2CCCC2=O)cc1	.	.	-	-	.
O=C(Cc1cccc(NC(=O)C2CCN(C(=O)C3CCCC3)CC2)c1)Nc1cccc(C(=O)N2CCCCC2)c1	.	.	-	-	.
COc1ccc(C2C=C3CNS(=O)(=O)C3CC2OC(=O)c2ccc(Cl)cc2)cc1 (stereo unspecified)	.	-	-	-	.
CCc1nc(-c2ccccc2)c2ccccn12	.	28.2µM	-	-	15.8µM
CCCCCC(=O)Nc1cccc(C2=NOC3(C2)C[C@@H](C(N)=O)N(C(=O)c2cc([N+](=O)[O-])cc([N+](=O)[O-])c2C)C3)c1 (stereo partly specified)	?	-	-	?	-
O=C1/C(=C\c2ccc3c(c2)OCO3)CCC/C1=C/c1ccc2c(c1)OCO2	25µM	-	-	?	14µM
SMILES	BAZ2B block	Sfp PPTase inh	HP1b binding inh	JMJD2A Tudor inh	G9a inh
CC1=NOC(=O)/C1=C/c1ccc2c(c1)OCO2	?	-	-	-	56µM
CCOC(=O)c1sc(NC(=O)c2ccc(S(=O)(=O)N3CCOCC3)cc2)nc1-c1ccccc1	-	-	-	-	45µM
CN(CC(=O)NCc1ccncc1)S(=O)(=O)c1ccc2ccccc2c1	-	-	-	-	-
NS(=O)(=O)c1ccc(N/C=C\C(=O)c2ccc(F)cc2)cc1	-	-	-	-	-
Cc1cc(NN)nc(NS(=O)(=O)c2ccc(Cl)cc2)n1	-	-	-	-	?
O=C(Nc1ccc(Br)cc1)c1ccc(F)c(S(=O)(=O)N2CCCc3ccccc32)c1	-	.	-	-	-
Cc1nc2c3ccccc3nc(NNC(=O)CCC(=O)N3CCC(C)CC3)n2n1	-	-	-	-	79µM
NC(N)=NS(=O)(=O)c1ccc(NC(=S)NC(=O)c2ccc(Br)cc2)cc1	-	-	-	-	-
CCn1c(-c2cccnc2)n[nH]c1=S	?	89µM	-	22µM	-[0.501 µM]
Cc1ccc2nc3[nH]c(=O)[nH]c(=O)c3c(N)c2c1	.	.	-	-	.
COc1ccc(-c2nnc3n2N=C(c2ccccc2OC)CS3)cc1	.	-	.	-	.
O=C(c1ccc(F)cc1)[C@@H]1[C@@H](C(=O)c2ccccc2)[C@@]2(C(=O)Nc3ccccc32)[C@H]2c3ccccc3C=CN12	?	-	.	.	7.1µM
S=c1[nH]nc(CCSCc2ccccc2)n1-c1ccccc1	?	-	-	40µM	3.5µM
COc1ccc(-c2onc3ccc(Cl)cc23)cc1	-	50.1µM	-	-	?
C=CCNC(=O)COC(=O)c1ccc(Cl)c(S(=O)(=O)N(Cc2ccccc2)c2ccccc2)c1	-	-	-	-	32µM
Cn1ccnc1SCc1ccc(Cl)cc1Cl	-	-	-	?	8.9µM
Cc1ccc(CN(C(=O)COc2cc(C)c(Cl)c(C)c2)c2ccccn2)o1	-	.	-	-	-
NCCCNCCCCNCCCNC(=O)CCc1ccc(O)cc1	.	-	.	.	?
COc1ccc(C(CC(=O)Nc2cc(OC)c(OC)c(OC)c2)N2Cc3ccccc3C2=O)cc1 (stereo unspecified)	-	.	-	-	-
S=C(c1ccc(-c2ccc(Cl)cc2Cl)o1)N1CCCC1	-	14µM	?	50µM	.
COc1ccccc1NC(=O)CCS(=O)(=O)c1cc2c3c(c1)CCN3C(=O)CC2	-	.	-	?	20µM
O=C(CNCc1ccccn1)Nc1cc(S(=O)(=O)N2CCCCC2)ccc1Cl	.	-	-	79µM	-
COc1ccc(S(=O)(=O)n2nc(-c3ccco3)nc2NCc2ccc(C(C)C)cc2)cc1	-	.	-	-	-
CC/C=C\C/C=C\C/C=C\C/C=C\C/C=C\C/C=C\CCC(=O)NCCO	.	-	.	.	.
CCOc1cc(/C=C/C(=O)c2ccc(OC)c(CN3CCOCC3)c2)cc(Br)c1O	?	-	-	?	44.7µM
SMILES	BAZ2B block	Sfp PPTase inh	HP1b binding inh	JMJD2A Tudor inh	G9a inh
CCCN(CCC)C(=O)C1CCN(c2ccc(S(=O)(=O)N3CCOCC3)cc2[N+](=O)[O-])CC1	-	-	-	-	-
COC(=O)NNC(=O)c1ccccc1OC	-	-	-	-[11.4 µM]	-
CCCCCCCC1=Cc2ccccc2C(CC(C)=O)N1C(=O)OC (stereo unspecified)	.	-	.	.	.
Cc1cccn2c(=O)c3cc(C(=O)NCCc4ccccc4)c(=N)n(Cc4ccco4)c3nc12	-	32µM	-	-	-
O=C(Nc1nc(-c2ccccn2)cs1)C1COc2ccccc2O1 (stereo unspecified)	20µM	-	-	56µM	-
CN(C)CCCN(C(=O)COc1ccc(Cl)cc1)c1nc2cc3c(cc2s1)OCO3	?	-	-	?	70.8µM

From PubChem BioAssay
